The values below come from PubChem BioAssay (Tox21).

Assay [1] in a line: cAMP Responsive Elements (CRE) small molecule antagonists, cell-based qHTS assay: qHTS cell viability counter screen (AID 2060913). Further: nearly all actives have a fitted effect of over 40% in size. Further: potency means the concentration at half of the fitted maximal effect. To be noted: CRE-bla HEK293T viability, CellTiter-Glo luminescence, 5 h; series mostly up to 92.4 µM. The procedure, abridged:
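Steps: cells plated and held 18 hrs at 37 C/5% CO2; compounds and NKH477 (0.25 uM final) added; 3 hrs incubation; reporter substrate read; CellTiter-Glo added to measure cytotoxicity by luminescence.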
In general terms: Quantitative high-throughput screening tests each substance at several concentrations.

Assay [2] can be described thus: cAMP Responsive Elements (CRE) small molecule agonists, cell-based qHTS assay: qHTS cell viability counter screen (AID 2060914).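 Further: viability read after 3 h of compound exposure; nearly all actives have a fitted effect of over 50% in size.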 To be noted: CRE-bla HEK293T viability, CellTiter-Glo luminescence, 5 h; series mostly up to 92.4 µM. The procedure, abridged:
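HEK 293T CRE-bla; DMEM + 10% dialyzed FBS, 25 mM HEPES; 18 h pre-incubation; compound 3 h, 37 °C/5% CO2; CellTiter-Glo added after reporter read; luminescence after 30 min RT.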

Structures are written as SMILES. Several values for one entry are separate records, joined by “and”; a condition that tells them apart may be missing. Identical values can stand only once. Results filed as inconclusive are left out. Values without a mark were called inactive. Activity calls are given as the source filed them. The call rests on the fitted dose curve; in most records, active means well fitted cell-killing curve with a large enough effect in the repeat runs; inconclusive means weak or mixed curves, or effect the other way; inactive means flat fitted curve, though single readings scatter.
On the % scale 0 is the no-effect control and ±100 the full control effect.

In the case of `N#CCC(=O)NN`, the Potency result in assay [1] and in assay [2] was “inactive” in each case.

Turning to `CCCCCCC(=O)OCC`, the Potency entry in assay [1] and in assay [2] was “inactive” in each case.

As for `O=C(O)c1cccnc1`, the Potency result in assay [1] and in assay [2] was “inactive” throughout.

For the molecule `c1cc[nH]c1`, the Potency entry in assay [1] and in assay [2] was “inactive” each time.

In the case of `CC(C)=CCC1=C(O)c2ccccc2C(=O)C1=O`, the Potency result in assay [1] and in assay [2] was “inactive” throughout.

Consider `O=S(=O)(Oc1ccc(Cl)cc1)c1ccccc1`, for which the Potency result in assay [1] and in assay [2] was “inactive” throughout.

Turning to `Cc1c(N(C)CS(=O)(=O)O)c(=O)n(-c2ccccc2)n1C`, the Potency entry in assay [1] and in assay [2] was “inactive” each time.

`C=C(C)c1ccccc1`: the Potency entry in assay [1] and in assay [2] was “inactive” throughout.

Turning to `OCCCS`, the Potency result in assay [1] and in assay [2] was “inactive” each time.

As to `Cc1ccc(C(C)C)cc2c(C)ccc1-2`, the Potency result in assay [1] and in assay [2] was “inactive” throughout.

`O=S(=O)(c1ccccc1)c1ccc(Cl)cc1`: the Potency result in assay [1] and in assay [2] was “inactive” in each case.

With `COc1cc2c(cc1OC)C(=O)C(CC1CCN(Cc3ccccc3)CC1)C2` (stereo not drawn), the Potency entry in assay [1] and in assay [2] was “inactive” each time.

`CCO[Si](CC)(OCC)OCC`: the Potency entry in assay [1] and in assay [2] was “inactive” each time.

For the molecule `CC(C)(O)CCCC1=CCC(C=O)CC1` (stereo not drawn), the Potency entry in assay [1] and in assay [2] was “inactive” in each case.

For the molecule `O=C(CCCCCCCCc1cccnc1)N1CCC(C=C(c2ccccc2)c2ccccc2)CC1`, the Potency result in assay [1] and in assay [2] was “inactive” each time.

For `CCCCCCCCCCCCSC`, the Potency entry in assay [1] and in assay [2] was “inactive” in each case.

As for `CC(=O)c1ccc(S(=O)(=O)NC(=O)NC2CCCCC2)cc1`, the Potency entry in assay [1] and in assay [2] was “inactive” in each case.

As for `CCN(CC)c1ccc(C=O)cc1`, the Potency result in assay [1] and in assay [2] was “inactive” in each case.

As to `Cc1cc(C)c(C)c(O)c1`, the Potency entry in assay [1] and in assay [2] was “inactive” each time.

For the molecule `CC1=CCC(=O)O1`, the Potency result in assay [1] and in assay [2] was “inactive” throughout.

Take `O=C(O)CCCc1ccccc1`: the Potency entry in assay [1] and in assay [2] was “inactive” each time.

As to `CC(C)(C)c1cc(C(C)(C)C)c(O)c(C(C)(C)C)c1`, the Potency entry in assay [1] and in assay [2] was “inactive” throughout.

Regarding `CC(=O)NC(=O)c1ccccc1O`, the Potency entry in assay [1] and in assay [2] was “inactive” each time.

As to `CC(C)OC(=O)c1ccccc1C(=O)OC(C)C`, the Potency result in assay [1] and in assay [2] was “inactive” throughout.

For `CNc1ncnc2nc[nH]c12`, the Potency entry in assay [1] and in assay [2] was “inactive” in each case.

As for `C=C(C)CCO`, the Potency result in assay [1] and in assay [2] was “inactive” in each case.

`OCCO`: the Potency result in assay [1] and in assay [2] was “inactive” in each case.

For the molecule `COCCOC(=O)c1ccccc1C(=O)OCCOC`, the Potency entry in assay [1] and in assay [2] was “inactive” throughout.

For the molecule `C[C@H]1C[C@@H]2[C@H]([C@@H](O)C[C@@]3(C)[C@H]2CC[C@]3(O)C(=O)CO)[C@@]2(C)C=CC(=O)C=C12`, the Potency result in assay [1] and in assay [2] was “inactive” in each case.

As to `Cc1ccc(Cl)c(Nc2ccccc2C(=O)O)c1Cl`, the Potency result in assay [1] and in assay [2] was “inactive” throughout.

Regarding `Cc1ccc(C(=O)O)cc1[N+](=O)[O-]`, the Potency result in assay [1] and in assay [2] was “inactive” throughout.

Turning to `CN1[C@@H]2CC[C@H]1CC(NC(=O)n1c(=O)[nH]c3ccccc31)C2` (stereo partly drawn), the Potency result in assay [1] and in assay [2] was “inactive” each time.

As for `CC(=O)c1ccc(OCC(=O)N2CCCCC2)cc1`, the Potency entry in assay [1] and in assay [2] was “inactive” each time.

For `O=C1OC(=O)C2CCCCC12` (stereo not drawn), the Potency entry in assay [1] and in assay [2] was “inactive” each time.

For `Cc1ccccc1N=O`, the Potency entry in assay [1] and in assay [2] was “inactive” throughout.

For the molecule `N[C@@H](Cc1cc(I)c(Oc2ccc(O)c(I)c2)c(I)c1)C(=O)O`, the Potency entry in assay [1] and in assay [2] was “inactive” each time.

`CC(C)=CCC/C(C)=C/C#N`: the Potency entry in assay [1] and in assay [2] was “inactive” each time.

Take `Cc1nnc(SCC2=C(C(=O)O)N3C(=O)[C@@H](NC(=O)Cn4cnnn4)[C@H]3SC2)s1`: the Potency result in assay [1] and in assay [2] was “inactive” each time.

Take `CN1CCN(c2cc3c(nn2)Oc2ccccc2N3C)CC1`: the viability change, negative = cytotoxic in assay [1] was 4.41% [at 18.9 µM]. Moreover, in assay [2], the activity change, negative = cytotoxicity was 1.04% [at 18.9 µM].

As to `CC(C)(CO)[C@@H](O)C(=O)NCCC(=O)O`, the Potency entry in assay [1] and in assay [2] was “inactive” throughout.

Turning to `Nc1ccc(Oc2cccc(Oc3ccc(N)cc3)c2)cc1`, the Potency result in assay [1] and in assay [2] was “inactive” throughout.

In the case of `c1ccc(CNCc2ccccc2)cc1`, the Potency result in assay [1] and in assay [2] was “inactive” throughout.

Turning to `CC(C)c1ccc2c(C(C)C)cc(C(C)C)c(S(=O)(=O)O)c2c1`, the Potency result in assay [1] and in assay [2] was “inactive” throughout.

In the case of `CC(C)=CCC[C@H](C)CCO`, the Potency entry in assay [1] and in assay [2] was “inactive” each time.

In the case of `COCCOC`, the Potency entry in assay [1] and in assay [2] was “inactive” throughout.

Regarding `Cn1c(=O)c2c(ncn2CCO)n(C)c1=O`, the Potency result in assay [1] and in assay [2] was “inactive” each time.

For `c1ccc(COCc2ccccc2)cc1`, the Potency entry in assay [1] and in assay [2] was “inactive” each time.

Consider `CCOC(=O)OC(C)OC(=O)[C@@H]1N2C(=O)[C@@H](NC(=O)[C@H](N)c3ccccc3)[C@H]2SC1(C)C` (stereo partly drawn), for which the Potency entry in assay [1] and in assay [2] was “inactive” each time.

Take `CC(=O)c1ccc2c(c1)CCCC2`: the Potency entry in assay [1] and in assay [2] was “inactive” each time.

With `Cc1ccc(C(=O)O)o1`, the Potency entry in assay [1] and in assay [2] was “inactive” throughout.

Consider `Nc1ccc2cc(S(=O)(=O)O)cc(O)c2c1N=Nc1ccccc1C(F)(F)F`, for which the Potency result in assay [1] and in assay [2] was “inactive” each time.

For `O=C(c1ccc(O)cc1O)c1ccc(O)cc1O`, the Potency entry in assay [1] and in assay [2] was “inactive” in each case.

Take `COCN(COC)c1nc(N(COC)COC)nc(N(COC)COC)n1`: the Potency entry in assay [1] and in assay [2] was “inactive” in each case.

`Nc1cc(C(Cl)=C(Cl)Cl)c(S(N)(=O)=O)cc1S(N)(=O)=O`: the Potency entry in assay [1] and in assay [2] was “inactive” in each case.

With `O=C(NCCN1CCOCC1)c1ccc(Cl)cc1`, the Potency entry in assay [1] and in assay [2] was “inactive” in each case.

In the case of `O=S(=O)(O)c1ccc(Cl)cc1`, the Potency entry in assay [1] and in assay [2] was “inactive” each time.

Consider `CN(C)C(=S)SC(=S)N(C)C`, for which the Potency in assay [1] was 62.7 µM (active) and 3.2 µM (active). Besides, the Potency entry in assay [2] was “inactive”.

`C[N+]1([O-])CCOCC1`: the Potency entry in assay [1] and in assay [2] was “inactive” in each case.

Consider `CC(N)C(=O)OC(C)(C)Cc1ccc(Cl)cc1` (stereo not drawn), for which the Potency entry in assay [1] and in assay [2] was “inactive” in each case.
